{"source": "ChEMBL document CHEMBL4513216", "about": "“Probing the Open Global Health Chemical Diversity Library for Multistage-Active Starting Points for Next-Generation Antimalarials” (ACS Infect Dis, 2020)", "note": "Out of some 65,000 compounds screened, about 2,100 (3.2%) showed an effect of 50% or more. The median lay at about -52%. Many of the other results were omitted from the sample, so strong results are more common in it than they were.", "data": [{"tested_on": "Plasmodium falciparum", "assay": "Screen against P. falciparum Asexual Blood Stage (ABS), at 5uM", "assay_type": "functional, Dd2", "conditions": "tested at 5 uM", "units": {"INHIBITION": "%"}, "values": [{"compound": "CC(C)n1nc(CN(C)C)c2c1CN(C(=O)CC1CC1)CC2", "INHIBITION": -91.2}, {"compound": "Cc1nc(CN2C(=O)C[C@H]3[C@H]2CCN3CC2CCOC2)cs1", "note": "(stereo not given in full)", "INHIBITION": -84.1}, {"compound": "CNC(=O)c1cccnc1N1CCC(Oc2ccc(F)cc2)CC1", "INHIBITION": -88.2}, {"compound": "Cn1ccc(NC(=O)CN2C[C@@H]3CC[C@H]2CN(Cc2ccccn2)C3)n1", "INHIBITION": -21.7}, {"compound": "Cc1cc(C)n(C2CN(CC(O)c3ccc4c(c3)OCO4)C2)n1", "note": "(stereo not given)", "INHIBITION": 43.5}, {"compound": "O=C(COc1ccc2c(c1)CCC2)NS(=O)(=O)c1cncc(Br)c1", "INHIBITION": -108}, {"compound": "CN(CC1CCN(CCO)CC1)CC(O)c1ccc(F)cc1F", "note": "(stereo not given)", "INHIBITION": 56.7}, {"compound": "CC(C)(C)n1nnnc1CN(Cc1ccccc1)Cc1ccc(Cl)cc1", "INHIBITION": 67.5}, {"compound": "COc1cccc(C=CCCN2CCCN(C(C)=O)CC2)c1", "INHIBITION": -13}, {"compound": "CCN(CC)c1ccc(NS(=O)(=O)c2cnn(C)c2)cn1", "INHIBITION": -98.6}, {"compound": "CCn1cnnc1CNC(=O)N1CCN(c2ccccc2Cl)CC1", "INHIBITION": -79.9}, {"compound": "CCS(=O)(=O)N[C@H]1CN(CC(C)(C)N2CCOCC2)C[C@@H]1C1CC1", "INHIBITION": -11.1}, {"compound": "CCN(CC)S(=O)(=O)c1ccc(CNc2cc(C)nc(C)n2)cc1", "INHIBITION": -79.3}, {"compound": "COCC(=O)N1CCC(c2nc3ccc(-c4ccncc4)cn3n2)CC1", "INHIBITION": -48.7}, {"compound": "CS(=O)(=O)NC[C@H]1Cn2c(-c3ccc(F)cc3)cnc2CO1", "INHIBITION": -34.5}, {"compound": "O=C(c1cscn1)N1CCO[C@H]2[C@@H](Oc3ccccn3)CC[C@@H]21", "INHIBITION": -20.9}, {"compound": "c1cnc(N2CC3(CCN(C4CCOC4)CC3)c3ccccc32)nc1", "note": "(stereo not given)", "INHIBITION": -101}, {"compound": "CC(C)[C@@H]1CN(CCOc2ccccc2)C[C@H]1NS(=O)(=O)N(C)C", "INHIBITION": 40.3}, {"compound": "CN(Cc1ccco1)C1CCC12CCN(C(=O)N1CCCC1)CC2", "note": "(stereo not given)", "INHIBITION": -76}, {"compound": "CC(C)Oc1cccc(CNC(Cc2ccsc2)c2nccs2)c1", "note": "(stereo not given)", "INHIBITION": -29.2}, {"compound": "CN(C)c1cc(C(=O)N2CCCCCC2)ccn1", "INHIBITION": -8.55}, {"compound": "COc1cccc(CNC2CCCOc3cc(C)ccc32)n1", "note": "(stereo not given)", "INHIBITION": 68.4}, {"compound": "Cc1nn(C)c2cnn(Cc3ccc(C(=O)NC4CC4)cc3)c12", "INHIBITION": -60.4}, {"compound": "Cc1nc2cc(C3CCN(Cc4cccc(F)c4F)C3)nn2c(O)c1C.O=C(O)CC(O)(CC(=O)O)C(=O)O", "note": "(stereo not given)", "INHIBITION": 59.6}, {"compound": "Cc1ccc(S(=O)(=O)N2CCC(N3CCCCC3)CC2)cc1C", "INHIBITION": 65.9}, {"compound": "CN(CCN1CCOC1=O)CC(=O)Nc1ccc(Cl)c(C(F)(F)F)c1", "INHIBITION": -56.7}, {"compound": "Cc1noc([C@@H]2C[C@H]3CN(Cc4scnc4C)C[C@H]3O2)n1", "INHIBITION": -40.7}, {"compound": "c1ccc(N2CCC(NCCc3ccc(-n4cccn4)cc3)CC2)nc1", "INHIBITION": 39.6}, {"compound": "CC1CCN(C(=O)CN(Cc2ccco2)C2CC2)CC1", "INHIBITION": -115}, {"compound": "CO[C@@H]1CCN(Cc2nccs2)C[C@@H]1Cc1ccccc1", "INHIBITION": -9.75}]}]}
